# Measured values: PubChem BioAssay AID602323 (The Scripps Research Institute Molecular Screening Center, 2012)
# Unmarked numbers belong to inactive results. No rule for the calls is given here.
# Test system: 80kDa SH
# Experiment: serine hydrolase inhibition in mouse brain membranes, late-stage follow-up, selectivity assay for DAGLb inhibitor project, biochemical, gel-based competitive ABPP, fluorescence, set 2 (AID 602323)
# Conditions: mouse brain membrane, at 1 µM, stronger effect = higher value
smiles,measurement,value
O=C(N1CCCCC1Cc1ccccc1)n1cc(-c2ccc(-c3ccccc3)cc2)nn1 (stereo unspecified),inhibition,10%
